# From the supplement of paper PMC8728848
# This is one part of a sample in which the strongest signals are shown more often than they occur.
# Key:
# Experiment in all cases: glycan array binding signal (z-score within array); higher = stronger binding
# Settings in all cases: glycan notation: IUPAC condensed, linker removed
# [1] = target: Fuc(a1-2)Gal(b1-4)GlcNAc(b1-3)[Fuc(a1-2)Gal(b1-4)GlcNAc(b1-6)]GalNAc
# Summary of the method: (§1)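 From the Consortium for Functional Glycomics database, 3228 arrays were curated, keeping only those whose protein sequence was available. Binding is given as a within-array Z-score averaged across arrays sharing a protein sequence and across linkers. Negative Z-scores can be read as non-binding.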
# [2] = target: Fuc(a1-2)Gal6S(b1-3)GlcNAc
# Summary of the method: as §1
# [3] = target: Fuc(a1-2)[GalNAc(a1-3)]Gal(b1-3)GlcNAc(b1-2)Man(a1-3)[Fuc(a1-2)[GalNAc(a1-3)]Gal(b1-3)GlcNAc(b1-2)Man(a1-6)]Man(b1-4)GlcNAc(b1-4)[Fuc(a1-6)]GlcNAc
# Summary of the method: as §1
# [4] = target: Fuc(a1-2)[GalNAc(a1-3)]Gal(b1-4)GlcNAc
# Summary of the method: as §1
# Fuc(a1-3)GlcNAc = target: Fuc(a1-3)GlcNAc
# Summary of the method: as §1
# [5] = target: Fuc(a1-3)[Gal(b1-4)]GlcNAc(b1-3)Gal(b1-4)[Fuc(a1-3)]GlcNAc
# Summary of the method: as §1
# [6] = target: Fuc(a1-3)[Gal(b1-4)]GlcNAc6S
# Summary of the method: as §1
# [7] = target: Gal(a1-3)[Gal(a1-4)]Gal(b1-4)GlcNAc
# Summary of the method: as §1
# Gal(b1-3)Gal = target: Gal(b1-3)Gal
# Summary of the method: as §1
# Gal(b1-3)GlcNAc = target: Gal(b1-3)GlcNAc
# Summary of the method: as §1
# [8] = target: Gal(b1-3)GlcNAc(b1-2)Man(a1-3)[Gal(b1-3)GlcNAc(b1-2)Man(a1-6)]Man(b1-4)GlcNAc(b1-4)[Fuc(a1-6)]GlcNAc
# Summary of the method: as §1
# [9] = target: Gal(b1-3)GlcNAc(b1-3)Gal(b1-4)Glc
# Summary of the method: as §1
# [10] = target: Gal(b1-3)GlcNAc(b1-6)GalNAc
# Summary of the method: as §1
# [11] = target: Gal(b1-3)GlcNAc(b1-6)[Gal(b1-3)]GalNAc
# Summary of the method: as §1
# [12] = target: Gal(b1-3)[GlcNAc(b1-6)]GalNAc
# Summary of the method: as §1
# [13] = target: Gal(b1-4)GlcNAc(b1-2)Man(a1-3)[Gal(b1-4)GlcNAc(b1-2)Man(a1-6)][GlcNAc(b1-4)]Man(b1-4)GlcNAc(b1-4)[Fuc(a1-6)]GlcNAc
# Summary of the method: as §1
# [14] = target: Gal(b1-4)GlcNAc(b1-2)[Gal(b1-4)GlcNAc(b1-4)]Man(a1-3)[Gal(b1-4)GlcNAc(b1-2)Man(a1-6)]Man(b1-4)GlcNAc(b1-4)GlcNAc
# Summary of the method: as §1
# [15] = target: Gal(b1-4)GlcNAc(b1-3)Gal(b1-4)GlcNAc(b1-2)Man(a1-3)[Gal(b1-4)GlcNAc(b1-3)Gal(b1-4)GlcNAc(b1-2)Man(a1-6)]Man(b1-4)GlcNAc(b1-4)GlcNAc
# Summary of the method: as §1
# [16] = target: Gal(b1-4)GlcNAc(b1-3)Gal(b1-4)GlcNAc(b1-3)Gal(b1-4)GlcNAc(b1-2)Man(a1-3)[Gal(b1-4)GlcNAc(b1-3)Gal(b1-4)GlcNAc(b1-3)Gal(b1-4)GlcNAc(b1-2)Man(a1-6)]Man(b1-4)GlcNAc(b1-4)GlcNAc
# Summary of the method: as §1
# [17] = target: Gal(b1-4)GlcNAc(b1-3)Gal(b1-4)GlcNAc(b1-3)Gal(b1-4)GlcNAc(b1-2)[Gal(b1-4)GlcNAc(b1-3)Gal(b1-4)GlcNAc(b1-3)Gal(b1-4)GlcNAc(b1-6)]Man(a1-6)[Gal(b1-4)GlcNAc(b1-3)Gal(b1-4)GlcNAc(b1-3)Gal(b1-4)GlcNAc(b1-2)Man(a1-3)]Man(b1-4)GlcNAc(b1-4)[Fuc(a1-6)]GlcNAc
# Summary of the method: as §1
# [18] = target: Gal(b1-4)GlcNAc(b1-3)Gal(b1-4)GlcNAc(b1-3)Gal(b1-4)GlcNAc(b1-3)Gal(b1-4)GlcNAc(b1-2)Man(a1-3)[Gal(b1-4)GlcNAc(b1-3)Gal(b1-4)GlcNAc(b1-3)Gal(b1-4)GlcNAc(b1-3)Gal(b1-4)GlcNAc(b1-2)Man(a1-6)]Man(b1-4)GlcNAc(b1-4)[Fuc(a1-6)]GlcNAc
# Summary of the method: as §1
# [19] = target: Gal(b1-4)GlcNAc(b1-3)Gal(b1-4)GlcNAc(b1-3)[Gal(b1-4)GlcNAc(b1-3)Gal(b1-4)GlcNAc(b1-6)]GalNAc
# Summary of the method: as §1
# [20] = target: Gal(b1-4)GlcNAc(b1-3)Gal(b1-4)GlcNAc(b1-6)[Gal(b1-3)]GalNAc
# Summary of the method: as §1
# [21] = target: Gal(b1-4)GlcNAc(b1-3)[GlcNAc(b1-6)]Gal(b1-4)GlcNAc
# Summary of the method: as §1
# [22] = target: Gal3S(b1-4)[Fuc(a1-3)]GlcNAc6S
# Summary of the method: as §1
binder,measurement,setting,value
"MPA (Maclura pomifera), P18674 (protein) GVTFDDGAYTGIREINFEYNSETAIGGLRVTYDLNGMPFVAEDHKSFITGFKPVKISLEFPSEYIVEVSGYVGKVEGYTVIRSLTFKTNKQTYGPYGVTNGTPFSLPIENGLIVGFKGSIGYWLDYFSIYLSL",glycan array binding signal (z-score),[1],-0.236
same,glycan array binding signal (z-score),[2],-0.247
same,glycan array binding signal (z-score),[3],-0.363
same,glycan array binding signal (z-score),[4],-0.227
same,glycan array binding signal (z-score),Fuc(a1-3)GlcNAc,-0.164
same,glycan array binding signal (z-score),[5],-0.148
same,glycan array binding signal (z-score),[6],0.042
same,glycan array binding signal (z-score),[7],-0.119
same,glycan array binding signal (z-score),Gal(b1-3)Gal,-0.079
same,glycan array binding signal (z-score),Gal(b1-3)GlcNAc,-0.201
same,glycan array binding signal (z-score),[8],-0.074
same,glycan array binding signal (z-score),[9],-0.157
same,glycan array binding signal (z-score),[10],-0.363
same,glycan array binding signal (z-score),[11],-0.291
same,glycan array binding signal (z-score),[12],-0.112
same,glycan array binding signal (z-score),[13],-0.26
same,glycan array binding signal (z-score),[14],-0.046
same,glycan array binding signal (z-score),[15],3.21
same,glycan array binding signal (z-score),[16],8.11
same,glycan array binding signal (z-score),[17],2.44
same,glycan array binding signal (z-score),[18],4.26
same,glycan array binding signal (z-score),[19],4
same,glycan array binding signal (z-score),[20],2.93
same,glycan array binding signal (z-score),[21],-0.172
same,glycan array binding signal (z-score),[22],-0.226
